This excerpt belongs to a sample that is enriched for hits.
Casp7 inh – allosteric or competitive inhibitors of human caspase-7; actives 0.02% (n = 75,000); Potency, µM (titrated, usually from 57.5 µM), without a hit: top-dose activity change, negative = inhibition, usual class: inhibitors; recombinant caspase-7, Ac-DEVD-AFC fluorescence rate; P55210; active = well fitted inhibition curve with a large enough effect in the main read-out, with a control signal flat, not every such curve was filed as active; inconclusive = small, poorly fitted or top-dose-only effect, or a change in a side signal; note: % of control where 0% means no effect
Caspase-1 inhib – allosteric or competitive inhibitors of human caspase-1 | AID 900 | actives 0.03% (n = 75,000) | Potency, µM (highest dose often 57.5 µM), for inactives: at the highest dose activity change, negative = inhibition, usual class: inhibitors | P29466 | Caspase-1 enzyme, Ac-WEHD-AFC fluorogenic rate; active = well fitted inhibition curve with a large enough effect; inconclusive = small, poorly fitted or top-dose-only effect;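 note: plate controls were vehicle for no effect and no substrate for full effect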
GBA activity – modulators of human glucocerebrosidase; purified enzyme, resorufin glucoside fluorescence (screen aimed at inhibitors), 20 min; Potency, µM; actives 1.1% (n = 48,000); AID 360; in the data active = potency below about 15 µM; inconclusive = mostly about 16 µM to 33 µM;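 note: the screen sought inhibitors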
Target sequence (P04062 whole entry, looked up): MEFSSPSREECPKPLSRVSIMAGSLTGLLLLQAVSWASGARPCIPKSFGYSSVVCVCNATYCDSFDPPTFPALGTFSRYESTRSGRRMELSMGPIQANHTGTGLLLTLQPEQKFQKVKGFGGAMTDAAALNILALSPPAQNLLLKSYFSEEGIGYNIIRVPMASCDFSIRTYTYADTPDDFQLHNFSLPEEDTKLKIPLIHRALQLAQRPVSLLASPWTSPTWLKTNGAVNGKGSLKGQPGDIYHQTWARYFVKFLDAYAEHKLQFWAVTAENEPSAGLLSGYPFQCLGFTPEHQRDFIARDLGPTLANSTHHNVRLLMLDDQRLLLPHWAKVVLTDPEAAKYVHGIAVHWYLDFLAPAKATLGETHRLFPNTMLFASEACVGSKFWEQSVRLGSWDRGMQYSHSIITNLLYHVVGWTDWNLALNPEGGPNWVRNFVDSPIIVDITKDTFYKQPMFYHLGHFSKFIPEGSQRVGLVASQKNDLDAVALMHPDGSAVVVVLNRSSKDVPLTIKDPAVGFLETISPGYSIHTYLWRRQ
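Wild-type enzyme at 0.2 nM final in 50mM citric acid/KH2PO4, 10mM sodium taurocholate, 0.01% tween-20, pH 5.9, with resorufin beta-D-glucopyranoside at 30 uM final. Compounds titrated, 20 min at RT, red fluorescence read; AC50 from titration.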
* = called active by the depositor; ? = inconclusive; nt = no result shown; [ ] = another dose, or the depositor's remark. Potency is the fitted concentration of half-maximal effect.

SMILES | Casp7 inh | Caspase-1 inhib | GBA activity
COc1ccc(C(=O)Nc2nnc(C(F)(F)F)s2)cc1 | -1% | 0% | 3.3*
O=C(Nc1nc(-c2ccc(S(=O)(=O)N3CCCC3)cc2)cs1)c1cccs1 | 0% | 0% | ?
Cc1ccnc(NC(=O)c2cc(S(=O)(=O)N3CCCCC3)ccc2Cl)c1 | 0% | 0% | >77
O=S(=O)(NC1CCCC1)c1ccc(S(=O)(=O)N2CCCN(Cc3ccccc3)C2)cc1 | -3% | -4% | 15*
C=CCNc1nc(N2CCCC2)nc2ccccc12 | -1% | 1% | 11*
CC1CN(S(=O)(=O)c2ccc(NC(=O)c3cc(-c4ccccc4O)n[nH]3)cc2)CC(C)O1 (stereo unspecified) | -4% | -3% | 7.6*
C=CCn1c(C)cc(C(=O)CSc2nnc(Cc3ccccc3)o2)c1C | 0% | -2% | nt
CCc1c(C(=O)Nc2nnc(C3CC3)s2)csc1C | 0% | 1% | 1.5*
c1cnc(N2CCN(c3ncnc4c3oc3ccccc34)CC2)nc1 | -1% | -2% | 5.7*
COC(=O)N1CC=CC1(C)C(=O)NCc1ccc(C)o1 (stereo unspecified) | -8% | -5% | nt
c1ccc2c(c1)CCCC2NC1=NCCC1 (stereo unspecified) | -1% | 0% | >77
COCC#Cc1ccc(C2C(C)CCC3C(=O)N4C(CCC(C)C4c4ccc(C#CCOC)cc4)C(=O)N32)cc1 (stereo unspecified) | -2%[11.5 µM] | -1%[11.5 µM] | nt
O=C(Nc1cccc2cccnc12)c1ccc(Br)o1 | -1% | -2% | ?
CCNC(=O)N1C(=O)C2(OCCO2)c2ccccc21 | 2% | 0% | >77
CN(C(=O)COC(=O)C1CCN(S(=O)(=O)c2cccs2)CC1)C1CCS(=O)(=O)C1 (stereo unspecified) | -2% | 2% | >77
CC(C)CN1CC[C@@]2(CCCN(C(=O)c3ccco3)C2)C1 | -2% | -1% | nt
O=C(O)c1cc(NCc2cccs2)ccc1N1CCOCC1 | 0% | -5% | >77
O=C(O)c1cc(NCc2ccccc2C(F)(F)F)ccc1N1CCOCC1 | 1% | -1% | 13*

High-throughput results as filed in PubChem.
